SARS PLP yeast: qHTS of Yeast-based Assay for SARS-CoV PLP; S. cerevisiae expressing SARS-CoV PLpro, growth rescue; hit rate 0.19% among 330,000; Potency, µM (series often up to 32.9 µM), inactives show top-dose activity, positive = growth rescue, usual class: activators; calls by dose curve; note: 0% is about no effect; nearly all actives have a fitted effect of over 55% in size
NS1 function inh: qHTS Assay for Inhibitors of Influenza NS1 Protein Function; Potency, µM (doses to about 46.1 µM), for inactives: at the highest dose activity, positive = more growth; AID 2326, 2010; hit rate 0.4% among 270,000; calls by dose curve; note: actives are rising curves; nearly all actives have a fitted effect of over 50% in size
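Compounds were scored for reversing the slow growth caused by influenza A NS1 in S. cerevisiae, measured by optical density at 600 nm. Assay medium contained 2% galactose at pH 6.0; NS1-free yeast of the same strain were the positive control.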
Pf growth 48h: Primary qHTS for delayed death inhibitors of the malarial parasite plastid, 48 hour incubation. P. falciparum luciferase growth in erythrocytes, 48 h. hit rate 5.9% among 310,000. Potency, µM (series often up to 28.7 µM), inactives show top-dose activity change, negative = inhibition, actives largely listed as inhibitors; note: % is set by controls: 0 for no effect and ±100 for the full control effect
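Read-out is firefly luciferase luminescence from an integrated reporter in P. falciparum, so falling signal marks reduced parasite growth. Infected erythrocytes were at 2% hematocrit and 0.1% parasitemia (final) in Albumax-supplemented RPMI 1640.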
Pf growth 96h: Primary qHTS for delayed death inhibitors of the malarial parasite plastid, 96 hour incubation | P. falciparum luciferase reporter growth, 96 h | Potency, µM (highest dose often 28.7 µM), inactives show at the highest dose activity change, negative = inhibition, usual class: inhibitors | hit rate 6.9% among 320,000 | AID 504834, 2011; note: % is set by controls: 0 for no effect and ±100 for the full control effect
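Compounds incubated with erythrocytes infected by luciferase-expressing P. falciparum (2% hematocrit, 0.05% parasitemia final) for 96 hours, 37 C in 5% CO2. Growth inhibition scored as decreased luciferase luminescence.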
Numbers without * were called inactive; ? = inconclusive; . = not tested or not shown; [ ] = another dose, or the depositor's remark. Only some compounds are listed: those with a hit (about 10% of all), similar ones and a draw of the others. Unless noted, calls come from the whole dose curve; as a rule, active = well fitted inhibition curve with a large enough effect; inconclusive = small, poorly fitted or top-dose-only effect, or another doubt; inactive = no such curve, though single readings can be large or run the other way. Potency is the fitted concentration of half-maximal effect.

SMILES	SARS PLP yeast	NS1 function inh	Pf growth 48h	Pf growth 96h
COCCCNC(=S)NNC(=O)Cn1nc(C)c(Br)c1C	20.9%	-4.3%	26.4%	9.28µM*
O=C(Nc1ccc(NC(=O)c2ccc(Cl)c(S(=O)(=O)N3CCOCC3)c2)cc1)c1ccccc1	12.3%	-7.4%	5.0%	-1.2%
CCCCCC(=O)N(O)C1CC(=O)N(c2ccccc2)C1=O (stereo unspecified)	-16.2%	-255.0%	10.4µM*	?
COCCCN(C(=O)C(C)Oc1ccc(Br)cc1)c1c(N)n(Cc2ccccc2)c(=O)[nH]c1=O (stereo unspecified)	-3.9%	.	13.1µM*	?
Cc1ccc2[nH]c(=O)c(CN(CCN3CCOCC3)C(=O)Nc3ccccc3F)cc2c1	5.8%	-24.2%	?	7.1%[5.75 µM]
O=C(Nc1ncccn1)C1c2ccccc2Oc2ccccc21	-28.9%	0.3%	13.5%	0.7%
CCOC(=O)c1cnc2cc(-c3ccc(Br)cc3)nn2c1C	3.9%	-3.1%	46.4%	13.1µM*
O=C(CSc1ccc(Cl)cc1)N/N=C/c1ccc([N+](=O)[O-])o1	3.5%	-50.9%	?	?
COc1cc([C@@H]2CC=C(C(=O)O)[C@H](c3ccccc3)N2S(=O)(=O)c2ccc(C)cc2)cc(OC)c1OC	-8.2%	.	3.29µM*	8.28µM*
Cc1cccc(CS(=O)(=O)Cc2ccc(C(=O)NCc3cccs3)o2)c1	-0.9%	.	-28.9%	?
Cn1c(NC(=O)c2cccc(Cn3cc(Cl)cn3)c2)nc2ccccc21	2.6%	-12.0%	-0.8%	.
Cc1nn(C2CCS(=O)(=O)C2)c(Cl)c1/C=C/C(=O)OCC(=O)c1c[nH]c2ccccc12 (stereo unspecified)	10.8%	?	?	?
O=C(CCN1C(=O)c2ccc([N+](=O)[O-])cc2C1=O)Nc1ccccc1C(=O)O	1.7%	-1.6%	28.1%	28.4%
COc1ccccc1NS(=O)(=O)c1cc(NC(=O)Nc2ccccc2)ccc1N1CCCCC1	-3.7%	?	2.62µM*	1.47µM*
CC[C@@]1(O)C[C@H](O[C@H]2C[C@@H](N(C)C)[C@@H](O[C@H]3C[C@@H](O)[C@@H](O[C@H]4CCC(=O)[C@@H](C)O4)[C@@H](C)O3)[C@@H](C)O2)c2c(cc3c(c2O)C(=O)c2c(O)cccc2C3=O)[C@H]1C(=O)OC	.	.	0.0849µM*	0.0601µM*
CNC(=O)COC(=O)/C=C/c1cn(-c2ccccc2)nc1-c1ccc(C)o1	-0.5%	2.9%	11.7µM*	7.38µM*
COc1cccc(CNC(=O)N[C@@H](CC(C)C)C(=O)O)c1	-2.9%	7.9%	.	-14.0%
COc1ccc(-c2nc3cccc(C)n3c2NCC2CCCO2)cc1O (stereo unspecified)	-0.6%	-1.7%	21.6%	45.6%
CCOC(=O)C1CCCN(C(=O)c2cc(S(=O)(=O)N3CCCCCC3)ccc2OC)C1 (stereo unspecified)	-0.2%	.	9.28µM*	9.28µM*
O=C(Nc1ccc(S(=O)(=O)N2CCOCC2)cc1)c1ccc([N+](=O)[O-])o1	-1.9%	1.7%	10.4µM*	?
O=C(c1cccc([N+](=O)[O-])c1)N1CCN(C/C=C/c2ccccc2)CC1	-0.2%	1.9%	?	?
CN(C)c1ccccc1C(=O)N1CCCC(Nc2ccc(F)cc2)C1 (stereo unspecified)	1.9%	-3.7%	-9.5%	13.1µM*
O=C(Nc1ccccc1SCC1CSc2nc3ccccc3c(=O)n21)c1cccc(Cl)c1 (stereo unspecified)	-0.7%	-7.2%	10.4µM*	?
CC(C)(C)OC(=O)NCCCC[C@@H](C(=O)N1CCN(C(=O)OC(C)(C)C)CC1)n1cc(CCC(=O)O)nn1	0.5%	4.1%	25.4%	38.5%
CCN(CC)CCNC(=O)c1cn(CC)c2ccc(S(=O)(=O)N3CCc4ccccc4C3)cc2c1=O	-4.0%	-2.8%	?	1.04µM*
SMILES	SARS PLP yeast	NS1 function inh	Pf growth 48h	Pf growth 96h
COc1ccc(C(c2sc3nc(C)nn3c2O)N2CCC(O)CC2)cc1OC (stereo unspecified)	-0.1%	0.6%	-1.3%	2.1%
COc1ccc(C2Oc3ccccc3C3=C2C(c2cccs2)n2ncnc2N3)cc1 (stereo unspecified)	10.4%	?	8.28µM*	.
Cc1ccc(S(=O)(=O)/N=C(/c2ccccc2)N2CCOCC2)c(C)c1	0.4%	-3.5%	-41.4%[1.15 µM]	5.86µM*
COC(=O)C1=CN(c2ccc(OC)cc2)C=C(C(=O)OC)C1c1ccc([N+](=O)[O-])cc1	-0.1%	-0.6%	13.1µM*	4.15µM*
O=C(c1cnccn1)N1CCN(S(=O)(=O)c2ccc3ccccc3c2)CC1	-1.3%	-6.3%	-17.3%	.
O=C(Nc1ccccc1)Nc1cccc(C(F)(F)F)c1	-5.4%	.	?	63.0%
Cc1cc2c(nc1C)CCCN2C[C@@H](C)O/N=C1/[C@H]2CCn3c(=O)n(-c4ccccc4)c(=O)n3[C@H]2[C@H](O)[C@@H]2O[C@H]12	5.0%	4.3%	?	13.1µM*
COc1ccc(C2c3ccc(O)cc3Oc3ncn4nc(-c5ccccn5)nc4c32)cc1OC (stereo unspecified)	5.4%	-5.6%	10.4µM*	-3.5%
